Shown are actives, neighbours in structure and some others; about 4.3% of the full set was active somewhere.
rCAG binder-1 = binds r(CAG) RNA repeats; r(CAG) RNA repeat, TO-PRO-1 dye displacement fluorescence; inhibition, % at 3 µM; hit rate 1.3% among 370,000; AID 651821;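 active = inhibition above the plate cutoff, the mean of all test compounds on that plate plus 3 SD, cut at about 35% in these data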;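 also: higher means more dye released from RNA so lower well fluorescence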
NadD block = blocks S. aureus nicotinate mononucleotide adenylyltransferase. purified NadD enzyme, colorimetric absorbance read-out. inhibition, % at 20 µM. hit rate 0.78% among 360,000; in the data active = inhibition above about 26%
FAS-TE inh = inhibitors of human fatty acid synthase thioesterase domain | P49327 | recombinant FAS-TE, OMFH fluorogenic substrate, fluorescence endpoint | hit rate 0.67% among 360,000 | inhibition, % at 15 µM;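 active = compounds whose normalised, plate-corrected inhibition of enzyme fluorescence in the single-dose primary screen is 50% or more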
GRIN3A LBD mod = modulates the human NR3A ligand-binding domain | NR3A LBD differential scanning fluorimetry, Tm shift; 0% = protein alone, 100% = glycine-bound protein | Tm shift relative to glycine control, % at 25 µM | hit rate 2.5% among 340,000 | AID 1259313;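 active = melting temperature shift of at least 10% of the positive control shift, at one fixed dose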
rCAG binder conf = r(CAG) RNA repeat binding, confirmation; TO-PRO-1 dye displacement fluorescence; inhibition, % at 3 µM; hit rate 70% among 4,300; shares compounds with rCAG binder-1;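 active = inhibition above a per-plate cutoff, the mean inhibition of sample wells plus 3 SD, cut at about 35% in these data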;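 also: loss of TO-PRO-1 fluorescence as compound displaces dye from 1x1 AA loop RNA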
dCAG dye counter = disrupts DNA CAG TO-PRO-1 complex, flagging rCAG hits. shares compounds with rCAG binder-1. d(CAG) DNA oligo TO-PRO-1 dye displacement, fluorescence. inhibition, % at 3 µM. hit rate 94% among 4,300;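 active = inhibition above its plate's cutoff, the mean test-well inhibition plus 3 SD, cut at about 4.8% in these data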;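 also: hits displace the dye from DNA and so lower well fluorescence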
DNA CAG DR = counter-screen for rCAG binders: inhibitors of DNA CAG TO-PRO-1 complex; shares compounds with rCAG binder-1; hit rate 20% among 250; IC50, µM; DNA CAG/GTC duplex TO-PRO-1 dye displacement fluorescence; in the data active = IC50 below about 10 µM
dCAG DNA bind = inhibits DNA CAG/GTC TO-PRO-1 complex, rCAG binder counter-screen. shares compounds with rCAG binder-1. d(CAG) DNA duplex TO-PRO-1 dye displacement, fluorescence. IC50, µM. hit rate 80% among 30. AID 720649
rCAG binder-2 = binds r(CAG) RNA repeats in late stage dose response | shares compounds with rCAG binder-1 | r(CAG) RNA TO-PRO-1 dye displacement, fluorescence | IC50, µM | hit rate 100% among 30
A number is an active result; n = inactive; x = not tested or not shown. Unless noted, no rule for the calls is given here.

SMILES | rCAG binder-1 | NadD block | FAS-TE inh | GRIN3A LBD mod | rCAG binder conf | dCAG dye counter | others
COc1ccc2[nH]c(C(=O)O)c(NS(=O)(=O)c3ccc(C)c(C)c3)c2c1 | 44 | n | n | n | n | 5.9
CC(C)(C)NC(=O)C(c1ccccc1F)n1c(=O)c(-c2ccco2)nc2ccccc21 (configuration not stated) | 40.9 | x | x | x | n | 7.8
COc1ccc(NC(=O)CN(C)C(=O)/C=C/c2cn(-c3ccccc3)nc2-c2ccc(C)cc2)cc1 | n | n | n | n | x | x
CCOC(=O)c1sc(N2N=C(C)/C(=C\c3ccc(OCC(=O)OC)cc3)C2=O)nc1C | 52 | n | n | n | 45 | 10
O=C1C=C[C@H]2CC[C@@H](O)[C@@H]1[C@@H]2Sc1ccccc1 | n | x | x | x | x | x
O=C(C[n+]1cccc2ccccc21)c1ccccc1 | n | n | n | n | x | x
O=S(=O)(N/N=C/c1ccc2c(c1)OCO2)c1ccc(Br)cc1 | n | n | n | n | x | x
Fc1ccc(-c2n[nH]c(=S)n2N=Cc2cccc(OCc3ccccc3)c2)cc1 | 58 | x | x | x | 51 | 18
COc1ccc(/C=N/n2c(-c3cc(C)[nH]n3)n[nH]c2=S)cc1OC | n | n | n | n | x | x
COc1ccc(C(=O)O)cc1S(=O)(=O)Nc1cc(C(F)(F)F)ccc1N1CCCCC1 | 46 | n | n | x | n | 7.1
Cc1ccc(-n2c(SCC(=O)c3ccc(Br)cc3)nnc2-c2ccncc2)cc1 | n | x | x | x | x | x
CC(C)CSC1=NSC2=NC(=O)/C(=C\c3cccs3)C(=N)N12 | 72 | n | n | 11 | 57 | 21 | DNA CAG DR=n;dCAG DNA bind=4.3;rCAG binder-2=1.7
COC(=O)c1c(NS(=O)(=O)c2ccc3ccccc3c2)sc2c1CCCC2 | 43.9 | n | n | n | 69.5 | 31.8 | DNA CAG DR=n;dCAG DNA bind=2.94;rCAG binder-2=1.04
NS(=O)(=O)c1ccc(-c2ccc(/C=C3\SC(=S)N(C4CCS(=O)(=O)C4)C3=O)o2)cc1 (configuration not stated) | 35.1 | 35.2 | n | n | n | 14.0
COCC(=O)N(C[C@H]1[C@H](c2ccccc2)[C@@H](CO)N1C(=O)NC(C)C)C(C)C | n | x | x | x | x | x
Cc1ccc(C(=O)C2CCN(CC(=O)N3CCOCC3)CC2)cc1 | n | x | x | x | x | x
COC(=O)[C@]12C[C@H](CC(=O)NCC3CCCCC3)C(=O)N(Cc3cccc4ccccc34)C1=C[C@H](C(C)(C)C)O[C@@H]2C | n | x | x | x | x | x
Cc1cc(-n2c(C)cc(C(=O)CSc3[nH]c(=O)cc(C(F)(F)F)c3C#N)c2C)no1 | 42 | n | n | n | 38 | 9.1
CC1CCN(c2ccc(C(=O)O)cc2NS(=O)(=O)c2ccc(Br)cc2)CC1 | 35 | n | n | n | 37 | 11
CCOC(=O)c1sc2nc3c(SCC(=O)O)cc(C(=O)c4ccccc4O)cn3c(=O)c2c1C | n | n | n | n | x | x
C=CCOc1ccc(/C=C2\C(=N)N3N=C(S(=O)(=O)CC)SC3=NC2=O)cc1OC | 36.0 | n | n | 11.2 | 81.5 | 42.1
O=C1/C(=C\c2ccc(O)c(O)c2)C(c2ccccc2)=NN1c1ccccc1 | 74 | n | n | 12 | 81 | 44
N#CCC[C@H]1CC[C@]2(CCCN(C(=O)C3CCCC3)C2)O1 | n | x | x | x | x | x
O=C(O)c1cc(-c2c[nH]c3ccccc23)nc2ccc3ccccc3c12 | 52 | n | n | 11 | 45 | 11
COc1cc(/C=C2/SC(=S)N(CC(=O)O)C2=O)ccc1OC(=O)c1cccs1 | 60 | n | n | n | 72 | 34 | DNA CAG DR=n
SMILES | rCAG binder-1 | NadD block | FAS-TE inh | GRIN3A LBD mod | rCAG binder conf | dCAG dye counter | others
O=C(O)c1cccc(S(=O)(=O)Nc2ccc(OCc3ccccc3)cc2)c1 | 40.5 | n | n | n | n | n
O=C(CN1CCN(c2nc(-c3ccccc3)cs2)CC1)Nc1ccc(F)cc1F | n | x | x | x | x | x
Cc1onc(-c2c(F)cccc2Cl)c1C(=O)Nc1cc(S(=O)(=O)N2CCCCC2)ccc1O | 52 | n | n | 16 | 36 | 12
COC(=O)c1cc2c(c3c4ccccc4n(S(=O)(=O)c4ccc(OC)cc4)c13)C(=O)N(Cc1ccccc1OC)C2 | n | x | x | x | x | x
C=CCCC(=O)N(Cc1ccccc1)c1ccccc1C(=O)Nc1cc(OC)ccc1OC | n | x | x | x | x | x
CCOC(=O)N1CCN(C(=O)C[C@H]2C(=O)N(Cc3ccc(OC)cc3)C3=CCCCC[C@@]32C(=O)OC)CC1 | n | x | x | x | x | x
CN(c1ccccc1)S(=O)(=O)c1cccc(NC(=O)CN2CCCc3ccccc32)c1 | n | n | n | n | x | x
COc1ccc(/C=C/C(=O)c2ccccc2)c(OC)c1 | n | n | n | n | x | x
Oc1ccc(-c2nccc(-c3ccc(Cl)cc3Cl)n2)cc1 | n | n | n | n | x | x
S=c1[nH]nc(-c2ccccc2)n1/N=C/c1cccc(Br)c1 | n | n | n | n | x | x
CCOC(=O)c1csc(NC(=O)C2CCCN(S(=O)(=O)c3ccc(C)cc3)C2)n1 (configuration not stated) | n | x | x | x | x | x
CCCSc1nnc(NC(=O)CSc2sc3c(O)cc(=O)[nH]c3c2C#N)s1 | 65.0 | n | n | n | 79.5 | 45.5
Fc1ccccc1-c1n[nH]c(=S)n1N=Cc1ccc(-c2ccccc2)cc1 | 60 | x | x | x | 48 | 14
CCOC(=O)C1=NN(C(=O)Nc2cccc(C(F)(F)F)c2)C2C(=O)N(c3cccc(C(F)(F)F)c3)C(=O)C12 (configuration not stated) | 83 | n | n | n | n | 5.8
CC(C)C(=O)NC(NC(=S)Nc1ccc(S(N)(=O)=O)cc1)C(Cl)(Cl)Cl (configuration not stated) | 45.7 | n | n | n | n | n
CCOc1ccc(NS(=O)(=O)c2ccc(C(=O)NNC(=O)c3ccccc3O)cc2)cc1 | 34.8 | n | n | n | n | n
O=C1CC(Nc2ccc(N3CCOCC3)cc2)C(=O)N1Cc1ccccc1 (configuration not stated) | 35 | n | n | n | n | 6.9
CCNC(=O)Nc1nc2ccccc2s1 | n | n | n | n | x | x
O=C(Nc1ccc(F)cc1)c1ccc2ncsc2c1 | n | n | n | n | x | x
O=C(O)CCCC(=O)Nc1cccc(C(=O)Nc2ccccc2C(=O)O)c1 | n | n | n | n | x | x
CCCC(=O)NC(NC(=S)Nc1ccc(S(N)(=O)=O)cc1)C(Cl)(Cl)Cl (configuration not stated) | n | n | n | n | x | x
Cc1ccc(Nc2nc(Cl)c(C=O)s2)cc1Cl | 42.8 | n | n | 21.3 | n | 12.2

Compound activity: PubChem, several laboratories
